From PubChem BioAssay
Sampled rows, rich in hits. Any-hit rate of the full collection: about 9.2%.
Rab9 promoter act = activates the Rab9 promoter. Huh7 Rab9 promoter-luciferase reporter, luminescence, 24 h. Potency, µM (titrated, usually from 9.22 µM), most hits filed as activators. 320,000 compounds, 2.8% hits; also: nearly all actives have a fitted effect of over 60% in size
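Cell-based reporter: Huh7 stable for Rab9 promoter-driven luciferase, plated in reduced-serum medium with 10% FBS at 1500 cells/well, compound-treated 24 h at 37 °C, luminescence read after 10 min reagent.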
NPC1 prom act = NPC1 promoter activation; 320,000 compounds, 2.4% hits; AID 485313; Potency, µM (top dose mostly 9.22 µM), most hits filed as activators; Huh7 NPC1 promoter luciferase reporter, 24 h; also: nearly all actives have a fitted effect of over 60% in size
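Quantitative HTS used a cell-based reporter: Huh7 cells stably bearing the NPC1 promoter upstream of luciferase were treated with compounds for 24 h, and promoter activation was read as luminescence.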
ELG1 repair inh = ELG1-dependent DNA repair inhibition; Potency, µM (top dose mostly 46.1 µM), actives largely listed as inhibitors; 330,000 compounds, 2.3% hits; HEK293T ELG1-luciferase reporter, luminescence, 16 h; DNA damage induced by 5-fluorouridine; also: nearly all actives have a fitted effect of over 55% in size
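Overnight (16 hr) co-exposure of 2,000 cells/well to 5-fluorouridine and compound at 37 °C preceded detection. Luciferase was quantified via ONE-Glo luminescence; loss of signal denotes inhibition.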
SMN2 splice up = SMN2 splice variant enhancement. HEK293 SMN2-luciferase splicing reporter, luminescence, 30-36 h. Potency, µM (series often up to 46.1 µM), hits mostly activators. 210,000 compounds, 2.8% hits; also: nearly all actives have a fitted effect of over 55% in size
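HEK293 cells carry an SMN2 minigene-luciferase reporter in which exon 7 inclusion puts luciferase in frame. Cells were seeded at 2000 cells/well, attached for 10-12 hours, then exposed to compounds for 30-36 hours at 37C before ONE-Glo luminescence.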
ELG1 genotoxic = induces genotoxicity in HEK293T cells with luciferase-tagged ELG1; 330,000 compounds, 1.3% hits; HEK293T ELG1-luciferase reporter, luminescence, 16 h; Potency, µM (titrated, usually from 46 µM), actives largely listed as activators; AID 504466; also: nearly all actives have a fitted effect of over 60% in size
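Genotoxic stress is detected as increased luminescence from luciferase-tagged ELG1 in HEK293T cells, measured with ONE-Glo after a 16 hr treatment at 37 °C.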
FLuc modulator = inhibits or activates purified firefly luciferase, miR-21 counter-screen | purified FLuc, Km substrates, luminescence inhibition | Potency, µM (top dose mostly 57.5 µM), most hits filed as inhibitors | 360,000 compounds, 6.9% hits | P08659; also: nearly all actives have a fitted effect of over 55% in size
Target sequence (P08659 whole entry, looked up): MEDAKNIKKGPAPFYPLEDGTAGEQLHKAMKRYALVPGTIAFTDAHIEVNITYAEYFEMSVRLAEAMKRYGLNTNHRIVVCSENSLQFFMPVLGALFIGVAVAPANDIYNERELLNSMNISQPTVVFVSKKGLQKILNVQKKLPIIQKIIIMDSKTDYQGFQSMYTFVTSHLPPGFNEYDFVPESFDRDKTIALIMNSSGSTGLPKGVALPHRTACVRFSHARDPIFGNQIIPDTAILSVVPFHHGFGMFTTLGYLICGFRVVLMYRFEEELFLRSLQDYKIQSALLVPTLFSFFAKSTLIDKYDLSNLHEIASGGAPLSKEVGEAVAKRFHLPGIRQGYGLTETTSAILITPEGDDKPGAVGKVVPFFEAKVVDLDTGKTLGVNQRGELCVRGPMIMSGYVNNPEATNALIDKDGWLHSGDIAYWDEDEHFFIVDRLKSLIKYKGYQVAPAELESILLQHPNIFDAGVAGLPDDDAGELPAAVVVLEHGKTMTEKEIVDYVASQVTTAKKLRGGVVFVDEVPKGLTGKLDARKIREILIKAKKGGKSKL
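Biochemical qHTS of compounds, final roughly 60 µM downward over six points, against 10 nM purified firefly luciferase using Km concentrations of substrates (10 uM D-luciferin, 10 uM ATP) in Tris acetate pH 7.5 buffer; luminescence output.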
Of the large screens only hits and unclear results are named; the others gave an inactive call. Calls follow the shape of the dose curve; as a rule, active = well fitted curve in the direction sought with a large enough effect; inconclusive = small, poorly fitted or top-dose-only effect, or another doubt; inactive = no such curve, though single readings can be large; an effect the other way counts as inactive or inconclusive.

O=C(Nc1ccc2ccccc2c1)c1cn(-c2ccccc2)nc1-c1cccs1	FLuc modulator 6µM
CCc1noc(C)c1C(=O)Nc1nc2ccc(S(C)(=O)=O)cc2s1	ELG1 repair inh inconclusive, FLuc modulator 2.4µM (no result: SMN2 splice up)
COc1ccc(C(=O)Nc2ccc3c(c2)C(=O)c2ccccc2C3=O)cc1OC	none
CCN(CC)S(=O)(=O)c1ccc2nc(NC(=O)c3ccco3)sc2c1	ELG1 repair inh inconclusive, FLuc modulator 19µM
Cc1cc(-c2csc3ncnc(N4CCN(C)CC4)c23)cc(C)c1C	none (no result: SMN2 splice up)
CCOC(=O)c1[nH]c2ccc(OC)cc2c1NC(=O)/C=C/c1ccc2c(c1)OCO2	SMN2 splice up inconclusive, ELG1 genotoxic inconclusive
CC1=C(C(=O)Nc2ccccc2C)C(c2ccccn2)n2ncnc2N1 (centres undefined)	none (no result: Rab9 promoter act, NPC1 prom act, ELG1 repair inh, SMN2 splice up, ELG1 genotoxic)
O=C(NCCc1ccc(F)cc1)NC12CC3CC(CC(C3)C1)C2	Rab9 promoter act 3.55µM, NPC1 prom act 2.51µM, ELG1 repair inh inconclusive, ELG1 genotoxic inconclusive, FLuc modulator 10.7µM (no result: SMN2 splice up)
COc1ccc(N=Cc2c(O)c3ccccc3oc2=O)cc1	ELG1 repair inh inconclusive, FLuc modulator 0.76µM
CCOC(=O)c1sc(NC(=O)c2c(-c3ccccc3)c(-c3ccccc3)nn(C)c2=O)nc1C	FLuc modulator inconclusive (no result: Rab9 promoter act, NPC1 prom act, ELG1 repair inh, ELG1 genotoxic)
O=C(Nc1ccc(Cl)cc1)Nc1cccc(C(=O)O)c1	Rab9 promoter act 0.25µM, NPC1 prom act 0.089µM, ELG1 repair inh inconclusive, FLuc modulator 0.067µM (no result: SMN2 splice up)
Cc1nc2c(c(C)c1CCC(=O)NCc1ccc(Cl)cc1)c(=O)n(C)c(=O)n2C	none (no result: Rab9 promoter act, NPC1 prom act, ELG1 repair inh, ELG1 genotoxic)
CCCc1nnc(NC(=O)c2nc(SCC)ncc2Cl)s1	FLuc modulator inconclusive (no result: Rab9 promoter act, NPC1 prom act, ELG1 repair inh, ELG1 genotoxic)
CCOc1ccc(C(CC(=O)O)NC(=O)c2sc3ccccc3c2Cl)cc1 (centres undefined)	none
CCOc1cc(OCC)nc(S(C)(=O)=O)n1	none
CCc1ccc(CNC(=O)c2ccc(NC(=O)N3CC(C)Sc4ccccc43)cc2)cc1 (centres undefined)	none (no result: Rab9 promoter act, NPC1 prom act, ELG1 repair inh, ELG1 genotoxic)
CCOc1ccc(CCNC(=O)COC(=O)c2ccc(OC)c(OC)c2OC)cc1OCC	ELG1 repair inh 9.2µM
COc1ccc(C)cc1S(=O)(=O)Nc1cccc(-c2ccc(N3CCCCCC3)nn2)c1	ELG1 repair inh inconclusive, FLuc modulator 9.53µM (no result: SMN2 splice up)
Cc1cccc(-c2nsc(SCC(=O)Nc3cc(C)on3)n2)c1	ELG1 repair inh inconclusive
CCOc1ccc(/C=N/NS(=O)(=O)c2ccc(C)cc2)cc1OC	none (no result: SMN2 splice up)
CCOC(=O)/C(N=Nc1sc(C(=O)OC)c(C)c1C(=O)OCC)=C(\O)CCl	none
COc1ccc(C(=S)N2CCOCC2)cc1OS(=O)(=O)c1ccc(Br)cc1	ELG1 repair inh inconclusive (no result: SMN2 splice up)
O=C(N/N=C/c1ccccc1)c1ccco1	Rab9 promoter act 3.2µM, NPC1 prom act inconclusive, ELG1 repair inh inconclusive, ELG1 genotoxic inconclusive, FLuc modulator 13µM (no result: SMN2 splice up)
Cc1c(C(=O)O)cccc1-c1ccc(/C=C2\SC(=O)NC2=O)o1	FLuc modulator 5.4µM (no result: SMN2 splice up)
O=C(Nc1ccccc1[N+](=O)[O-])c1cc2ccccc2nc1Cl	none (no result: SMN2 splice up)
Cc1cc2oc(C(=O)Nc3ccc(S(N)(=O)=O)cc3)cc(=O)c2cc1C	none (no result: Rab9 promoter act, NPC1 prom act, ELG1 repair inh, ELG1 genotoxic)
CSc1nsc(NC(=O)OCc2ccc(Cl)cc2)n1	FLuc modulator 23.9µM (no result: SMN2 splice up)
NC(=O)C1CCN(C(=O)CCNS(=O)(=O)c2ccccc2F)CC1	none (no result: SMN2 splice up)
O=C(Cn1nc2c(cc1=O)CCCC2)NCc1ccccc1	none (no result: Rab9 promoter act, NPC1 prom act, ELG1 repair inh, SMN2 splice up, ELG1 genotoxic)
COc1cccc(-c2nn(-c3ccccc3)cc2C(=O)NCC(=O)O)c1	FLuc modulator 9.53µM
CSCCC(NS(=O)(=O)c1ccc(C)cc1)C(=O)NC1CCCCCC1 (centres undefined)	none (no result: SMN2 splice up)
O=C(Nc1ccc(N2CCCCC2)cc1)c1cncc(Br)c1	Rab9 promoter act inconclusive, NPC1 prom act 3.5µM, SMN2 splice up inconclusive, FLuc modulator 6µM
Cc1ccc(NC(=O)CSc2nc3ccccc3c3nc(CCc4c(C)n[nH]c4C)nn23)c(C)c1	none (no result: Rab9 promoter act, NPC1 prom act, ELG1 repair inh, SMN2 splice up, ELG1 genotoxic)
CC(=NC1CCCC1)c1c(C)[nH]n(-c2nc3ccccc3s2)c1=O	Rab9 promoter act inconclusive, NPC1 prom act inconclusive, ELG1 repair inh inconclusive, SMN2 splice up inconclusive, ELG1 genotoxic inconclusive, FLuc modulator 3.4µM
